Among all 330,000 compounds or so, about 1,100 (0.33%) were called active. Rule as the data show it: active = inhibition above about 35%; inactive = the rest. The full list was thinned out, with actives kept by preference.
Test: lowers stimulated NF-kB luciferase signal in 697 B cells – cell-based, luminescence, uHTS, B-cell NF-kB inhibitor project, primary screen (AID 435022)
Conditions: 697 B-cell NF-kB luciferase reporter, PMA/ionomycin, 16 h; at 4 µM; stronger effect = higher value

inhibition, inactive:
CN(C(=O)COc1nnc(-c2cccs2)c(-c2cccs2)n1)c1ccccc1 2.99%
O=C(CCCC(=O)N1CCN(c2cccc(Cl)c2)CC1)c1ccccc1 5.77%
C=CCN1C(=NC(=O)COc2ccccc2)SC2CS(=O)(=O)CC21 (stereo not given) -20.6%
COc1cccc(Oc2ccc(N)cc2)c1 -22.3%
COc1ccc(CCNC(=S)N2CCN(S(=O)(=O)c3ccc(F)cc3)CC2)cc1 -1.95%
CCOC(=O)C1C(=O)NCC1c1ccccc1 (stereo not given) 12.8%
C[C@@H]1O[C@@H](OC[C@H]2O[C@@H](Oc3c(-c4ccc(O)cc4)oc4cc(O)cc(O)c4c3=O)[C@H](O)[C@@H](O)[C@@H]2O)[C@H](O)[C@H](O)[C@H]1O 3.19%
COc1ccc(S(=O)(=O)N2CCN(C(=O)c3cccs3)CC2)cc1OC 10.3%
Cc1ccc(NC(=O)CSc2nnc(CNC(=O)c3ccccc3F)o2)cc1 0.808%
Cn1c(=O)cc(SCC(=O)N2CCN(C(=O)c3ccco3)CC2)c2ccccc21 -1.63%
COc1ccccc1NC(=O)C1=C(C)Nc2nnnn2C1c1cccc(Br)c1 (stereo not given) -22.3%
CC(=O)Nc1ccc(C(=O)CSc2nnc(Cc3ccccc3)o2)cc1 8.22%
CC(NCc1cccs1)C(=O)Nc1cc(Cl)cc(Cl)c1 (stereo not given) 7.31%
Cc1cc2ccccc2n1CCC(=O)O 13.8%
O=C(O)CN(Cc1ccco1)S(=O)(=O)c1ccccc1 18.8%
Cc1ccccc1Cn1c2ccccc2c2cnn(CC(=O)NCc3ccco3)c(=O)c21 -4.9%
O=C(CN1C(=O)c2ccccc2S1(=O)=O)NC1CCCCC1 9.89%
O=C(O)c1n[nH]nc1-c1ccccc1 14.7%
Cc1ccc(O)c(NC(=S)NC(=O)COc2ccc(Br)cc2)c1 -17.9%
Cc1ccccc1C(=O)NNC(=O)CN1C(=O)c2ccccc2C1=O 8.67%
O=c1cc(-c2ccccc2)nc(N2CCCCC2)[nH]1 11.5%
O=C(C(NS(=O)(=O)c1cccc2nsnc12)c1ccccc1)N1CCN(c2ccccc2)CC1 (stereo not given) -0.239%
O=C(O)C1=C[C@H](c2cccs2)C[C@H](OCCCCO)O1 27.6%
COc1ccc(C=C(C#N)C#N)c(CSc2ccccn2)c1 7.7%
CCN(CCCNC(=O)CSc1cc(=O)n(C)c2cc(Cl)ccc12)Cc1ccccc1 2.99%
Cc1[nH]nc(SCC(=O)NCC(C)C)c1[N+](=O)[O-] 9.07%
CCOC(=O)C1CCN(C(=O)CSc2cc(=O)n(C)c3ccccc23)CC1 25%
Cc1cccc(C(=O)Nc2ccc(Oc3cnccn3)cc2)c1 -6.59%
CCOc1ccc(C(=O)CCC(=O)NC2=NCCS2)cc1 21.2%
Cc1oc2c(C)c3oc(=O)c(CC(=O)N[C@@H](CC(C)C)C(=O)N[C@@H](Cc4ccccc4)C(=O)O)c(C)c3cc2c1C 22.3%
CN(CC(=O)NCc1ccncc1)S(=O)(=O)c1ccc(Br)cc1 12.7%
Cc1ccccc1-c1cc(C(=O)NCc2cccs2)n(CC2CC(c3cccnc3)=NO2)n1 (stereo not given) -9.9%
COC(=O)c1c(NC(=O)COC(=O)[C@@H](NS(=O)(=O)c2ccccc2)C(C)C)sc2c1CCC2 10.3%
O=C(Cn1cnc2ccccc2c1=O)NNC(=O)c1ccccc1F 1.67%
Cn1c(CCCOc2ccc(Cl)cc2Cl)n[nH]c1=S -42.5%
CCc1ccnc(NC(=O)Nc2ccc(OCc3ccccc3)cc2)c1 6.55%
Cc1ccc(/C=C2/SC(=S)N(CCC(=O)NCCCN3CCOCC3)C2=O)cc1 -16.3%
COc1ccc(OCC(=O)N2CCN(C(=O)c3cccs3)CC2)cc1 26.7%
O=C(O)c1ccc(COc2c(F)c(F)cc(F)c2F)o1 4.23%
O=C(C1CCCN(S(=O)(=O)c2ccc([N+](=O)[O-])cc2)C1)N1CCCCC1 (stereo not given) -4.88%
COC(=O)/C(C#N)=C/c1occc1C 5.66%
CCOC(=O)Cc1cc(=O)[nH]c(=O)[nH]1 -9.76%
O=C(CSC1=NS(=O)(=O)c2cc(F)ccc2N1)Nc1ccccc1F 1.35%
COc1ccc(C(=O)NC2CCCc3c2cnn3-c2cccc(C)c2C)c(OC)n1 (stereo not given) -399%
CCCC(C)NC(=O)C1CCN(C(=O)C2CC(=O)N(c3ccc(C)cc3)C2)CC1 (stereo not given) 10.2%
Cc1n[nH]c(C)c1S(=O)(=O)N1CCCC(C(=O)Nc2ccc(Br)cc2)C1 (stereo not given) -12.3%
COc1ccc(C(=O)CSc2n[nH]c(N)n2)cc1 4.97%
CCOc1ccc(C(C)NC(=O)CN2C(=O)NC3(CCCCC3)C2=O)cc1OCC (stereo not given) -6.42%
CC(=O)c1cnc(SCC(=O)O)nc1C 10%
Cc1ccc(C)c(NC(=O)CN(C)C(=O)COc2ccc3ccccc3c2)c1 1.04%
O=C(Nc1ccc(-c2csc(Nc3cccc(C(F)(F)F)c3)n2)cc1)c1cccc(C(F)(F)F)c1 -26.3%
COC(=O)c1ccc(C2C3=C(Nc4nnnn42)c2ccccc2OC3)cc1 (stereo not given) 3.54%
COC(=O)c1ccccc1NC(=O)C1CC(=O)N(c2ccc(OC)cc2)C1 (stereo not given) 2.44%
CCOC(=O)CSC1=N/C(=C/c2ccc(-n3cncn3)cc2)C(=O)N1C(C)=O 6.08%
CCOC(=O)C1=C(O)/C(=C/c2cc(C)n(-c3ccccc3)c2C)N=C1C -12.5%
Cc1ccnc2nc(C(=O)OCC(=O)N(CC(C)C)CC(C)C)nn12 6.38%
COc1ccc(-c2cc(C(=O)NCCCN3CCOCC3)no2)cc1 28.1%
CN1CCN(C(=O)CCc2nc(-c3ccc(Cl)cc3)no2)CC1 -2.08%
O=C(NOCc1ccccc1)c1cccc([N+](=O)[O-])c1 -12.3%
CN=c1scc(-c2cc(OC)ccc2OC)n1/N=C/c1c(C)[nH]c2ccccc12 -18%
O=C(CSc1nc(Nc2ccccc2)nc(N2CCOCC2)n1)Nc1cc(Cl)ccc1O -4.18%
COC(=O)Cn1c2ccc(C)cc2c2nc(C)sc21 20.4%
O=C(Nc1ccc(C(F)(F)F)cc1)c1cccc(-n2cnnn2)c1 -26.7%
CC(=O)N(OCc1ccc(OC(C)C)c(Cl)c1)C(C)=O -2.83%
CCCCn1c(N)c(N(CCC(C)C)C(=O)COC(=O)c2ccc(CC)cc2)c(=O)[nH]c1=O -5.34%
O=Cc1c(NCCCN2CCCC2=O)c2ccccc2[nH]c1=O 4.36%
Cn1c(=O)n(C)c2cc(C(=O)Nc3ccc(Br)cc3)ccc21 9.51%
CC(C)(C)C(=O)NCCCNc1ccc([N+](=O)[O-])cc1 14.1%
CC(NC(=S)Nc1ccc(OC(F)F)cc1)c1ccc(F)cc1 (stereo not given) 2.48%
Cc1cc(C(=O)CSc2nc(N)cc(=O)[nH]2)c(C)n1-c1cccc(F)c1 -32.2%
COc1ccc(CNC(=O)Cc2ccc(-c3ccccc3)cc2)cc1OC 8.2%
COC1(C2=NCCN2)COc2ccccc2O1 (stereo not given) 17.1%
Cc1ccc(Cn2c(SCC(=O)N/N=C/c3ccccc3OCC(=O)O)nc3ccccc32)cc1 3.74%
NC(=O)C1CCN(C(=O)CC2C(=O)NCCN2Cc2cccc(Oc3ccccc3)c2)CC1 (stereo not given) -2.05%
CC1CCCN(C(=O)CN2C(=O)c3ccccc3S2(=O)=O)C1 (stereo not given) -17.2%
Cc1nc2ccccc2c(=O)n1-c1ccc(NS(=O)(=O)c2ccc(F)cc2F)cc1 1.55%
CN(C)c1ccc(-n2cccc2/C=N/n2cnnc2)cc1 -4.94%
O=C(C1CCC1)N1CCc2cc(S(=O)(=O)NCc3cccnc3)ccc21 -30.3%
CC1(C)Cc2c(cnn2-c2cccc(F)c2)C(NC(=O)c2cc[n+]([O-])cc2)C1 (stereo not given) -12.6%
CC12CN3CCN(CC(C3)/C1=N\NC(=O)c1ccccc1N)C2 -5.67%
CC(C)n1cnc2c(Nc3cccc(Cl)c3)nc(N(CCO)CCCO)nc21 -41.1%
CN(C)C(=O)CCc1ccc2c3c([nH]c2c1)[C@]1(CCC2CCCC2)[C@@H](C(=O)N2CCOCC2)C[C@H](CC(=O)NCc2ccco2)C(=O)N1CC3 13.5%
CC1=C(C(=O)OC2CCCCC2)C(c2cccnc2)n2ncnc2N1 (stereo not given) -21.7%

inhibition, active:
COc1ccc(C(=O)n2nc(-c3ccc(Cl)cc3)nc2N)cc1OC 39.3%
Cc1ccc(NC(=O)c2cc([N+](=O)[O-])ccc2Cl)c(O)c1 38.8%
Cn1nccc1C(=O)NC1CCCc2c1cnn2-c1ccccc1F (stereo not given) 62.7%
O=c1[nH]c(-c2ccccc2)c(-c2ccccc2)[nH]1 35.4%
COc1cc(N=Cc2c(O)[nH]c3ccccc23)cc(OC)c1OC 45.5%
C=CCn1c(C)cc(C2=NNC(=NCC)SC2)c1C 37.3%
CCN1/C(=C\c2ccc3ccccc3[n+]2CC)Sc2cc(C)ccc21 65%
COc1ccc(/C=C2\SC(=S)N(CCC(=O)Nc3ccccn3)C2=O)cc1OC 47.5%
CNC(=O)c1ccc(NC(=O)c2cccc(C(F)(F)F)c2)cc1 40.3%
Cc1ccc(O)c(NC(=O)COc2cc(C)ccc2C)c1 40.5%
O=C(O)CCn1c(O)c(C=C2N=c3ccccc3=N2)sc1=S 55.2%
CCn1c(O)c(N=NC2=NC(=O)CS2)c2cc(C)ccc21 44.4%
C/C(=N\Nc1nc(Nc2ccccc2)nc(N2CCOCC2)n1)c1cccs1 39.3%
CC[n+]1cc(C)ccc1/C=C/c1ccc(N(C)C)cc1 42.6%
CCCNC(=O)c1ccc(N2CCC3(CC2)CC(c2cccc(Br)c2)=NO3)c(NC(=O)c2ccco2)c1 35.6%
CCOc1cc(C(=O)N2CCc3cc(OC)c(OC)cc3C2)ccc1OC(F)F 39.7%
OCCCNc1nccc(-c2cc(Nc3cccc(Cl)c3)ncn2)n1 67.2%

Source: PubChem BioAssay AID435022 (Sanford-Burnham Center for Chemical Genomics, 2010)
